Assay: probe aCHRDL2 binding to arrayed compounds – biochemical, biotinylated probe, 635/667 nm fluorescence, primary screen (AID 1100)
Details: small-molecule microarray, higher = more signal

Row | SMILES | composite z-score
1 | CCCCOC(OCCCC)C(O)CSc1ccc2ccccc2c1 (stereo unspecified) | -0.392
2 | CCOC(=O)CCN1C(=O)[C@H]2[C@H]3[C@H](O)[C@H](O)CC(=O)[C@@H]3CC[C@H]2C1=O | -0.834
3 | CON=C(C)CCN1CCCc2nc(C)c(C)cc21 | -0.429
4 | COC(=O)CC=C1c2ccccc2[C@H](OC)[C@H]1C | -0.624
5 | C=CC[C@@H]1C=C[C@H](ON=C[C@@H](NS(=O)(=O)c2ccc(C)cc2)[C@H](C)C=CCC(=O)OC)[C@@H](CO)O1 | -0.642
6 | O=C1C=C[C@@H](O)[C@@H]2[C@@H]3C(=O)N(c4cccc(Oc5ccccc5)c4)C(=O)[C@@H]3CC[C@@H]12 | -0.597
7 | C=CC[C@@H]1C=C[C@H](Oc2ccc(C)cc2)[C@@H](COC(=O)NCc2cccc3ccccc23)O1 | 0.0944
8 | O=C1[C@H]2[C@H]3[C@H](O)[C@H](O)CC(=NOCc4ccccc4)[C@@H]3CC[C@H]2C(=O)N1c1cccc(Oc2ccccc2)c1 | -0.186
9 | CCCC[C@H]1CN2[C@@H](CC[C@@H](C)[C@@H]2c2ccc(Br)cc2)C(=O)O1 | -0.442
10 | CCOC(=O)[C@H](Cc1ccccc1)NC(=O)CCC1CC(OC(=O)NCc2cccc3ccccc23)CC2(CCCC(COC(=O)NCc3ccc4c(c3)OCO4)O2)O1 (stereo partly specified) | -0.343
11 | CC(C)(C)N1C(=O)[C@H]2[C@H]3[C@H](O)[C@H](O)CC(=NNC(=O)OCc4ccccc4)[C@@H]3CC[C@H]2C1=O | -0.518
12 | COc1ccc(OC[C@@H]2CC3[C@@H](c4ccc(Br)cc4)[C@H](C)CC[C@H]3C(=O)O2)cc1 (stereo partly specified) | -0.727
13 | CC(C)=CCCC(C)=CCON=C1C[C@@H](O)[C@@H](O)[C@@H]2[C@@H]3C(=O)N(c4cccc(Oc5ccccc5)c4)C(=O)[C@@H]3CC[C@H]12 | -0.2
14 | CCN1C(=O)[C@H]2[C@H]3[C@H](O)[C@H](O)CC(=NO[C@H](C)c4cn([C@H](CO)Cc5ccccc5)nn4)[C@@H]3CC[C@H]2C1=O | -0.681
15 | C#CCCCON=C1C[C@@H](O)[C@@H](O)[C@@H]2[C@@H]3C(=O)N(C[C@@H]4CCCO4)C(=O)[C@@H]3CC[C@@H]12 | -0.362
16 | COC(=O)CC=C[C@@H](C)[C@@H](C=NOC[C@@H](O)COCc1ccco1)NS(=O)(=O)c1ccc(C)cc1 | -1.13
17 | CC(=O)OC[C@H]1O[C@H](CC=NO[C@@H](C)c2cn([C@H](CO)Cc3ccccc3)nn2)C=C[C@@H]1OC(C)=O | -0.624
18 | CCc1cc2c(nc1CC)CCN(CCC(C)=NO[C@@H]1O[C@H](COC(C)=O)[C@@H](OC(C)=O)[C@H](OC(C)=O)[C@H]1OC(C)=O)C2 | -0.82

Row | SMILES | composite z-score
19 | CC(C)(C)N1C(=O)[C@H]2[C@@H]3C(=CC[C@H]2C1=O)C(=O)[C@H]1O[C@H]1[C@H]3O | -0.779
20 | CC(C)=NOC(C)CN1CCCCc2nc(C)c(C)cc21 (stereo unspecified) | -0.331
21 | Cc1ccc2[nH]c3nc(CCCn4ccnc4-c4ccccc4)nnc3c2c1 | -0.0165
22 | COc1ccc(COC(=O)NN=C2C[C@@H](O)[C@@H](O)[C@@H]3[C@@H]4C(=O)N([C@@H](C)c5ccccc5)C(=O)[C@@H]4CC[C@H]23)cc1 | 1.4
23 | COC(=O)CC=C[C@@H](C)[C@@H](C=NOC(C)CN1CCCCc2nc(C)c(C)cc21)NS(=O)(=O)c1ccc(C)cc1 (stereo partly specified) | 0.0097
24 | CO[C@@H]1COC(=O)[C@H](CCSC)NC(=O)CC=C[C@@H](C)COC(=O)[C@@H]2CCCN2C(=O)CC=C[C@H]1C | -0.584
25 | COC(=O)[C@H](C)NC(=O)CC=C[C@@H](C)[C@@H]1C=C[C@H](O)[C@@H](CO)O1 | -1.28
26 | CO[C@@H](C(C)C)[C@@H](C)C1OC(=O)CC1O (stereo partly specified) | -0.0917
27 | COc1ccc(OC[C@@H](CO)OC)cc1 | -0.401
28 | COC(=O)[C@H](C)NC(=O)CCC1CC(OC(=O)NCc2ccc3c(c2)OCO3)CC2(CCCC(COC(=O)NCCC(C)C)O2)O1 (stereo partly specified) | -0.434
29 | COc1cccc([C@H]2Oc3ccc(OC)cc3C(=NO[C@@H](C)c3cc(-c4c(C)cc(C)cc4C)no3)[C@@H]2O)c1 | 1.53
30 | CCOC(=O)CCN1C(=O)[C@H]2[C@H]3[C@H](O)[C@H](O)CC(=NNC(=O)OCC)[C@H]3CC[C@H]2C1=O | -0.799
31 | O=C1[C@H]2[C@H]3[C@H](O)[C@H](O)CC(=NOC[C@@H](O)COCc4ccco4)[C@@H]3CC[C@H]2C(=O)N1Cc1ccc2c(c1)OCO2 | -1.42
32 | CC(=O)OC[C@H]1O[C@H](CC=NO[C@@H](C)c2cc(-c3c(C)cc(C)cc3C)no2)C=C[C@@H]1OC(C)=O | 0.0256
33 | CCO[C@H](c1cc(OC)cc([N+](=O)[O-])c1OC)[C@H](C)[C@@H](OC)[C@H](C)C=CCC(=O)OC | -0.133
34 | COC(=O)[C@H](C)NC(=O)CCC1CC(OC(=O)NCc2ccc3c(c2)OCO3)CC2(CCCC(COC(=O)NCCc3ccc(Cl)cc3)O2)O1 (stereo partly specified) | -0.589
35 | COc1ccc(COC(=O)NN=C2C[C@@H](O)[C@@H](O)[C@@H]3[C@@H]4C(=O)N(c5cccc(Oc6ccccc6)c5)C(=O)[C@@H]4CC[C@H]23)cc1 | 1.2
36 | COc1cccc([C@H]2Oc3ccc(OC)cc3C(=NOCC[C@@H]3C=C[C@H](OC(C)=O)[C@@H](COC(C)=O)O3)[C@@H]2O)c1 | -0.153
